Results from PubChem BioAssay.

Experiment: RAM pathway blockade in budding yeast – dse1pr::URA3 reporter, 5-FOA selection, pilot screen (AID 869);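 note: 0% = DMSO wells with no growth and 100% = 10 µM 1-NA-PP1 with full growth; RAM network block rescues cells from 5-FOA so hits raise OD615 growth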
Conditions: S. cerevisiae dse1pr::URA3 5-FOA growth, OD615, 2 d; at 10 µM; active compounds read high; strain carries analog-sensitive mutant Cbk1 kinase;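 active = inhibition over a set limit, the all-compound mean plus 3 SD, in both replicate runs; inconclusive = over that limit in just one replicate run; inactive = at or under that limit in both runs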

inhibition, inactive:
OC(COc1ccc(Cl)c2ccccc12)CN1CCN(c2ccccn2)CC1 (stereo not drawn) -0.275%
CC1(C)CC(=O)C=C(NCCCNC2CCCCC2)C1 0.125%
Cc1cc(Nc2ccc(F)cc2)n2nc(C)nc2n1 -0.875%
Cc1cc(C(=O)N2CCN(C(c3ccccc3)c3ccccc3)CC2)on1 2.04%
COc1cccc(C2NC(CCSC)(C(=O)O)C3C(=O)N(C(C)C)C(=O)C23)c1O (stereo not drawn) 1.93%
CC1CC(C)CN(S(=O)(=O)c2cccc3cccnc23)C1 (stereo not drawn) -0.45%
COc1ccc(NS(=O)(=O)c2ccc3c(c2)oc(=O)n3C)c(OC)c1 1.07%
Cc1ccc(-c2nc(CS(=O)(=O)CC(=O)N3CC(C)CC(C)C3)c(C)o2)cc1 (stereo not drawn) 1.93%
COc1ccc(-n2c(Cn3c(=O)sc4ccccc43)nnc2SCC(=O)N2CCCC2)cc1 1.5%
CC(C)c1ccccc1NC(=O)CCCC(=O)O 0.36%
CCc1ccc(C2CC(c3ccccc3)Nc3nc(N)nn32)cc1 (stereo not drawn) -0.27%
COc1cccc(-c2csc(NC(=O)C3CC3)n2)c1 -0.98%
CCC(C)N1C(=O)CCC1C(=O)NCc1ccc2c(c1)OCO2 (stereo not drawn) 2.33%
C=CCSC1=C(C#N)C(c2ccc(OCC)cc2)CC(=O)N1 (stereo not drawn) 1.47%
COC(=O)C1C(=O)C=C(N2CCOCC2)CC1(C)C (stereo not drawn) 0.685%
CCOCCCNC(=O)C(NC(=O)C1CCC(=O)N1)c1ccc(C)cc1 (stereo not drawn) 1.03%
CC(C)N(CCc1ccncc1)C(=O)Nc1ccc(Cl)c(Cl)c1 2.42%
C=CCn1c(C)nc2c(c1=O)c1nc3ccccc3nc1n2-c1ccc(C)cc1 1.32%
COC(=O)c1ccccc1NC(=O)Cn1cc2c(n1)CCC(C)C2 (stereo not drawn) 1.79%
Cc1cccc(-n2c(CNC(=O)c3ccccc3)nnc2SCC(=O)Nc2nccs2)c1 1.17%
CCc1nnc(NC(=O)CSc2nnc(Cc3cccn3C)n2C)s1 0.7%
CC(=O)c1ccc(N2CCN(C(=O)c3cc4c(=O)n(C)c5ccccc5c4n3C)CC2)cc1 1.98%
O=C(c1cc(-c2cccc(O)c2)on1)N1CCc2ccccc2C1 0.005%
